Here are results for 15 molecules from PubChem BioAssay (NCI).

The panel holds about 83,000 compounds, 20% with a hit somewhere; the sample as a whole holds those more often.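 Single-dose data. Exposure time 48 hours. Values below 10 considered active.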 Unmarked numbers belong to inactive results. Activity calls are given as the source filed them.

What all share (experiment): NCI-60 one-dose screen, 48 h (100 = growth as untreated, 0 = no growth, -100 = all killed)
What all share (details): 10 µM unless noted

The test system of assay [1] is T-47D breast.
Assay [2] has as its system BT-549 breast.
Assay [3] deals with MDA-MB-435 melanoma.
For assay [4], the system named is SW-620 colon.
For assay [5], the system named is MCF7 breast.
The test system of assay [6] is HCT-116 colon.
In assay [7] the test system is HCC-2998 colon.
For assay [8], the system named is KM12 colon.

On to `C#CCC(C)(O)/C=C/C1=C(C)CCCC1(C)C` (stereo not given), for which the growth in assay [1] was 83%; in assay [2] it was 87.6%; in assay [3], 103%; in assay [4] it was 104%; in assay [5], 97.6%; in assay [6], 82.6%. The figures for the growth in assay [7] and in assay [8] were 106% and 97.6%, respectively.

Regarding `CC1(c2ccccc2)OC1C(=O)O` (stereo not given), the growth in assay [1] was 117%; in assay [2], 94.9%; in assay [3], 98.7%; in assay [4] it was 102%; in assay [5] it was 105%; in assay [6], 101%. In addition, the growth in assay [7] is 96.5%; in assay [8], 105%.

For `OCCNc1nc(Nc2ccc(Cl)c(Cl)c2)nc2ccccc12`, the growth in assay [1] is 67.9%; in assay [2], 77.8%; in assay [3], 50%; in assay [4], 28.6%; in assay [5], 30.3%; in assay [6], 29.7%. Besides, the growth in assay [7] is -37.9% (active); in assay [8], 35.5%.

With `COc1ccc(OC)c(-c2c(C#N)c(-c3ccco3)nc3c2c(-c2ccccc2)nn3-c2ccccc2)c1`, the growth in assay [1] is 84%; in assay [2], 108%; in assay [3], 106%; in assay [4], 95.8%; in assay [5] it was 94.7%; in assay [6], 87.8%. The figures for the growth in assay [7] and in assay [8] were 105% and 106%, respectively.

As to `O=S(=O)(NCCNc1cc(-c2cn(-c3ccccc3)nc2-c2cccc(O)c2)ccn1)c1ccc(Cl)cc1`, the growth in assay [1] was 14.4%; in assay [2], 50.7%; in assay [3], 23.3%; in assay [4], 32.8%; in assay [5], 14.9%; in assay [6] it was 20.4%. Also, the results for the growth in assay [7] and in assay [8] were -42.8% (active) and 19.4%, respectively.

For the molecule `C=C(C)[C@@H]1CC[C@]2(C(=O)N3CCCNCC3)CC[C@]3(C)[C@H](CC[C@@H]4[C@@]5(C)CCC(=O)C(C)(C)[C@@H]5CC[C@]43C)[C@@H]12`, the growth in assay [1] was 83.9%; in assay [2], 93.6%; in assay [3], 95.5%; in assay [4], 93.5%; in assay [5] it was 91.4%; in assay [6], 71.6%. The growth was 103% in assay [7] and 98.7% in assay [8].

For the molecule `COc1cccc(-c2nn(-c3ccccc3)cc2-c2ccnc(NCCCNS(=O)(=O)c3ccc(C(F)(F)F)cc3)c2)c1`, the growth is -2.76% (active) in assay [1]; 36.6% in assay [2]; 27.1% in assay [3]; 47.7% in assay [4]; 16.9% in assay [5]; 22.9% in assay [6]. Also, the growth was 20% in assay [7] and 23.8% in assay [8].

Take `Cc1ccc(-c2ccc(/C=C(\C#N)c3nc(-c4ccco4)cs3)o2)cc1`: the growth in assay [1] is -22.8% (active); in assay [2], 103%; in assay [3], 98.6%; in assay [4] it was 99.8%; in assay [5], 14.5%; in assay [6], 98%. For the same molecule, the values for the growth in assay [7] and in assay [8] were 54.8% and 61.2%, respectively.

As for `C(=C\c1c[nH]c2ccccc12)/c1ccc2ccccc2n1`, the growth was 68.4% in assay [1]; 68.8% in assay [2]; 93% in assay [3]; 107% in assay [4]; 63.7% in assay [5]; 65.9% in assay [6]. The growth in assay [7] is 97.8%; in assay [8] it was 52.4%.

Take `O=c1[nH]ncc(Br)c1Br`: the growth was 46.3% in assay [1]; 83.2% in assay [2]; 64.3% in assay [3]; -80.3% (active) in assay [4]; 23% in assay [5]; 15.2% in assay [6]. The growth in assay [7] was 54%; in assay [8], 45.8%.

For `Cn1cc(-c2nc(-c3c[nH]c4ncccc34)cs2)c2ccccc21`, the growth was 29.1% in assay [1]; 82.9% in assay [2]; 36.5% in assay [3]; 95.8% in assay [4]; 10.5% in assay [5]; 76.9% in assay [6]. The growth in assay [7] is 32.6%; in assay [8], 12.9%.

Take `Cc1ccc(S(=O)(=O)Nc2ccc(-c3cc(-c4cccc(F)c4)c(C#N)c(=O)[nH]3)cc2)cc1`: the growth in assay [1] is 41.9%; in assay [2], 74.7%; in assay [3], 96.3%; in assay [4], 73.5%; in assay [5], 16.9%; in assay [6], 8.61% (active). Further, the growth was 104% in assay [7] and 72.9% in assay [8].

Regarding `CC(C)C[C@@H](NC(=O)[C@@H](Cc1ccccc1)NC(=O)c1cnccn1)B1O[C@H]2[C@H](O)[C@@H](C(=O)NCCCC[C@@H]3NC(=O)[C@@H](Cc4ccccc4)NC(=O)[C@H](CC(=O)O)NC(=O)CNC(=O)[C@H](CCCN=C(N)N)NC3=O)O[C@@H](CN)[C@H]2O1`, the growth in assay [1] is -70.4% (active); in assay [2] it was -66.1% (active); in assay [3], -78.1% (active); in assay [4], -47.7% (active); in assay [5] it was -17.1% (active); in assay [6], -50% (active). Also, the figures for the growth in assay [7] and in assay [8] were -78.9% (active) and -43.9% (active), respectively.

In the case of `COc1cc(/C=N/NC(=S)NNC(=S)NC2CCCCC2)cc(OC)c1OC`, the growth is 69.9% in assay [1]; 105% in assay [2]; 98.8% in assay [3]; 104% in assay [4]; 92.4% in assay [5]; 104% in assay [6]. Besides, the growth was 112% in assay [7] and 95.1% in assay [8].

With `CC1(C)C=CC[C@]2(C)[C@H]3CC[C@@H]4[C@H]5[C@H](C(=O)/C=C/c6cccnc6)CC[C@]5(CO)CC[C@@]4(C)[C@]3(C)CC[C@@H]12`, the growth is -74.5% (active) in assay [1]; -81% (active) in assay [2]; -57.1% (active) in assay [3]; -59% (active) in assay [4]; -21.8% (active) in assay [5]; -88.6% (active) in assay [6]. In addition, the growth in assay [7] is -66.8% (active); in assay [8] it was -80.7% (active).
